High-throughput results deposited in PubChem by several laboratories.
The list is not random: actives were taken first. Their share in the collection is about 2.9%.
DAGLB inh = diacylglycerol lipase beta (human) inhibition. Q8NCG7. HEK293T DAGLB membrane lysate, EnzChek fluorogenic substrate. inhibition, % at 5.17 µM. hit rate 0.059% among 340,000. AID 504411; in the data active means inhibition above about 34%;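 further: 0% = enzyme with vehicle and 100% = wells lacking enzyme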
Target sequence (Q8NCG7 whole entry, looked up): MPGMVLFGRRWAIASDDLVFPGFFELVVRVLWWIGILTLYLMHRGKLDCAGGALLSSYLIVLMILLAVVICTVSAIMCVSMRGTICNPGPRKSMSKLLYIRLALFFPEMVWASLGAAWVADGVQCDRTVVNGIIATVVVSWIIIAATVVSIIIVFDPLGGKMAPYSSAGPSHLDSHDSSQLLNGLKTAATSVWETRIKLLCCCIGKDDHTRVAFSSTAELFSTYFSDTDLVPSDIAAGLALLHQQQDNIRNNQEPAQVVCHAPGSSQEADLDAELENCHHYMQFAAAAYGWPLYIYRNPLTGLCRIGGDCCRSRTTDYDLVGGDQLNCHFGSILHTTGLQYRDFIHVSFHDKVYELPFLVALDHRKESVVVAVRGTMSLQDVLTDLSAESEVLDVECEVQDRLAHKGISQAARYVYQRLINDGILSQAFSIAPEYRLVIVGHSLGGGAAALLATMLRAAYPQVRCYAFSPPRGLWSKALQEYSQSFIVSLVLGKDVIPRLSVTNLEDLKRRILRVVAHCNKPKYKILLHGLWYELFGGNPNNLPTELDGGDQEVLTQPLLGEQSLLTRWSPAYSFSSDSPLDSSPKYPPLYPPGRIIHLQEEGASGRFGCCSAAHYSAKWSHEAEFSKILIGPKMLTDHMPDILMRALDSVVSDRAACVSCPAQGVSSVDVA
ABHD5-PLIN5 inh = ABHD5-PLIN5 protein interaction inhibition | Q00G26+Q8WTS1 | Split G. princeps luciferase complementation, luminescence, 4 h | inhibition, % at 4 µM | hit rate 0.78% among 360,000 | AID 602281;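 active means inhibition above the mean inhibition across every tested compound plus 3 SD, cut at about 22% in these data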;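 further: 0% = DMSO only wells and the 100% control is not disclosed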
HGIII-sPLA2 inh = Inhibits HGIII-sPLA2 liposome hydrolysis, primary screen; Q9NZ20; QFRET BODIPY PC-A2 liposome hydrolysis, fluorescence; inhibition, % at 12.2 µM; hit rate 0.56% among 370,000;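 active means inhibition above mean plus 3 SD of compounds lying within the high and low control bounds, cut at about 19% in these data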;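 further: 0% = median of test compound wells and 100% = no enzyme DMSO wells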
Cardio protect = protects H9c2 cardiomyocytes from peroxide injury | H2O2 injury protection, ATPLite, 2 h | protection from H2O2 cell death, % at 20 µM | hit rate 0.63% among 360,000 | AID 588492;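 active means compounds giving at least 50% protection of heart cells from peroxide-induced death in the single-dose screen, raw or plate-pattern-corrected value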;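 further: 0% = DMSO wells with peroxide and 100% = DMSO wells without peroxide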
Rtt109 Vps75 = inhibitors of Candida albicans Rtt109/Vps75 histone acetyltransferase; Q5AAJ8; purified Rtt109/Vps75, ThioGlo CoA-SH fluorescence, 4 h; inhibition, % at 34.9 µM; hit rate 0.16% among 330,000; AID 540336;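 active means inhibition of at least 50% in every replicate; inconclusive means best replicate reaches 50% inhibition but some replicates fall short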
Myeloid diff MLP = compounds promoting myeloid differentiation. ER-HoxA9 myeloid progenitors, lysozyme-GFP differentiation, flow cytometry. hit rate 1% among 360,000. calls only at 10 µM. AID 624256;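 active means normalized GFP-positive differentiation at or above the plate's own cutoff, the solvent-only control mean plus 3 SD; inconclusive means no clear call, values can overlap the other calls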;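 further: cells exposed to compound for four days before flow analysis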
Myeloid diff CP1 = myeloid differentiation induction. AID 651706. ER-HoxA9 myeloid progenitors, GFP/Mac1 double-positive flow. calls only. hit rate 2% among 2,300. shares compounds with Myeloid diff MLP;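 active means share of green or green-and-red cells above 9 and 9% in run 1 or 4 and 3% in run 2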
GFP autofluor = flagged as fluorescent in myeloid differentiation counter-screen; shares compounds with Myeloid diff MLP; ER-HoxA9 myeloid progenitors, no estrogen, GFP autofluorescence flow cytometry; vehicle wells 0%, positive control 100%; fluorescence response, % (concentration not given with the values); hit rate 7.4% among 2,300; AID 651707;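 active means over 5% cells positive for green fluorescent reporter, or over 2% positive for both it and APC stain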;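 further: range taken on the double positive population between DMSO and positive control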
Starred values were filed as active, the others as inactive; i = inactive; ? = inconclusive; . = no result shown; + = active, no number.

SMILES | DAGLB inh | ABHD5-PLIN5 inh | HGIII-sPLA2 inh | Cardio protect | Rtt109 Vps75 | Myeloid diff MLP | Myeloid diff CP1 | GFP autofluor
COc1cc(CNC(=O)c2cc3ccccc3oc2=O)cc(OC)c1OC | 1 | -4 | -4 | -4 | -6 | i | . | .
C[n+]1c(/C=C/c2ccc(O)cc2)ccc2ccccc21 | 1 | -5 | 10 | -2 | 2 | i | . | .
COC(=O)/C(=C/Nc1ccccc1)[N+](=O)[O-] | -6 | 15 | 1 | 2 | 33 | . | i | 2
COc1ccc(C(=O)C[n+]2ccc(N(C)C)cc2)cc1 | 1 | 3 | 3 | -2 | -23 | i | i | 0
COc1ccc(/C=C2\CCCCC2=O)cc1 | -2 | -8 | -7 | -3 | 2 | i | . | .
O=C(Oc1ccnc2cc(Cl)ccc12)N1CCOCC1 | 4 | 7 | 6 | 1 | . | i | i | 0
NC(CSS(=O)(=O)O)=NCCC12CC3CC(CC(O)(C3)C1)C2 | -4 | -30 | 4 | -5 | -338 | i | . | .
O=C1OC(Nc2ccc(F)cc2F)c2ccccc21 (stereo unspecified) | 2 | -4 | 2 | -2 | 7 | i | . | .
CCCN1C(=O)C(Cc2nc3ccccc3c(=O)n2C)c2ccccc21 (stereo unspecified) | -3 | 2 | -20 | 1 | 6 | i | . | .
Cc1ccc(C)c(NC(=O)COC(=O)CCCN=C2NS(=O)(=O)c3ccccc32)c1 | -1 | 0 | 1 | 2 | -2 | i | . | .
C#CCOc1ccc(Br)cc1C(c1c(C)[nH][nH]c1=O)c1c(C)[nH][nH]c1=O | 0 | -7 | -62 | 0 | -12 | i | . | .
Fc1ccc(NC(=S)NN=Cc2ccccc2Cl)cc1 | -5 | -15 | 12 | -5 | 2 | i | . | .
Cc1ccc(C(=O)C(C)OC(=O)c2ccc(Cl)nc2)cc1 (stereo unspecified) | -5 | 1 | 12 | 5 | 4 | i | . | .
Nc1c(C(=O)NCc2cccs2)nnn1CC(=O)Nc1cccc(Cl)c1 | 0 | 4 | 0 | -9 | -15 | i | . | .
Cc1ccc(C)c2sc(N3CCN(C(=O)c4ccc([N+](=O)[O-])o4)CC3)nc12 | 2 | -2 | 10 | -4 | 20 | i | i | 0
O=C(NCCc1c[nH]c2ccccc12)c1ccc([N+](=O)[O-])o1 | 1 | -4 | -27 | -17 | . | + | i | 1
COc1cccc(C(=O)NC(=S)Nc2ccccc2N2CCCCC2)c1 | -20 | -6 | 0 | -5 | 0 | + | i | 1
Cn1ccnc1SCC(=O)Nc1cc(C(F)(F)F)ccc1N1CCOCC1 | -1 | 8 | 3 | 3 | 13 | i | i | 0
O=C(CN1CCN(c2cccc(Cl)c2)CC1)c1ccc(O)cc1O | 3 | 6 | 1 | -7 | 0 | i | . | .
Nc1nc(Br)c2c(F)cccc2c1-c1ccc(Cl)cc1 | -9 | 14 | -6 | 4 | -9 | i | . | .
O=C(NCc1ccccc1)C1C(c2ccc3c(c2)OCO3)=Nc2ccccc2N1C(=O)c1ccccc1 (stereo unspecified) | . | 6 | 14 | . | . | i | . | .
C/C(=C/c1ccccc1)C(=O)N1CCC(C)CC1 | 2 | -2 | 7 | 6 | -7 | i | i | 0
CCN(Cc1nc2cc(Cl)ccc2c(=O)[nH]1)C(=O)c1cc2c(s1)CCCCC2 | 1 | -4 | 17 | -9 | -6 | i | i | 0
CCNc1ccc(S(=O)(=O)N(C)C)cc1NCC(=O)Nc1ccc(F)c(Cl)c1 | 4 | 1 | -22 | -25 | -3 | i | i | 0
COc1cc(/C=C2\SC(=O)N(CC(=O)Nc3ccccc3F)C2=O)cc(Cl)c1O | -3 | 5 | 0 | 2 | -6 | i | i | 0
SMILES | DAGLB inh | ABHD5-PLIN5 inh | HGIII-sPLA2 inh | Cardio protect | Rtt109 Vps75 | Myeloid diff MLP | Myeloid diff CP1 | GFP autofluor
Cc1ccc(OCc2nnc(SCc3nc4ccccc4[nH]3)n2Cc2ccco2)cc1 | 1 | 1 | -25 | -28 | 4 | + | + | 0
N#C/C(=C\c1cccnc1)C(=O)NC1CCCCC1 | -2 | 6 | 14 | 3 | 2 | + | i | 1
O=C(N/N=C/C=C\c1ccccc1)c1cnccn1 | 2 | 3 | 5 | -1 | -19 | i | . | .
O=C(c1ccc(C(F)(F)F)cc1)C1CCCN(C(=O)CCN2CCCO2)C1 (stereo unspecified) | -1 | 1 | 2 | 4 | . | i | . | .
CC(C)n1ncc(N2CCOCC2)c(Cl)c1=O | -4 | 0 | 12 | 4 | 12 | i | . | .
CC(=O)c1cccc(N(CC(=O)NC2CCCC2)C(=O)c2ccc(C)s2)c1 | -4 | -3 | 0 | 3 | 4 | i | . | .
Cn1cc(Cl)c(C(=O)OCC(=O)Nc2ccc(S(N)(=O)=O)cc2)n1 | -2 | 2 | 2 | -4 | 3 | i | . | .
CCc1ccc(N2C(=O)CN(Cc3ccc(OC)c(OC)c3)C2=S)cc1 | -3 | 0 | -102 | -9 | 9 | + | i | 2
CN(C)S(=O)(=O)NCC1CCCN(Cc2cc3ccccc3s2)C1 (stereo unspecified) | 0 | -1 | 1 | 6 | -9 | i | i | 0
CCN(CC)CCN(C(=O)c1ccc(N2C(=O)CCC2=O)cc1)c1nc2cc3c(cc2s1)OCCO3 | -1 | 0 | 1 | 10 | 2 | + | i | 0
Cc1cc(=O)[nH]c(SCC(=O)N2CCN(C(=O)c3ccco3)CC2)n1 | 1 | 4 | 14 | 3 | -3 | i | . | .
CC1(C)C2CCC1(C)C(SC(=N)N)C2 (stereo unspecified) | 2 | -10 | 1 | -7 | 0 | i | i | 0
Cn1c(SCC(=O)O)nnc1C1CCCCC1 | 3 | 9 | 5 | 0 | 15 | + | i | 0
COc1ccc(-c2cc(C(=O)NC3CCCC3)c3ccccc3n2)cc1OC | -3 | 0 | -1 | 14 | -9 | i | . | .
CCCn1c(=N)n(CC(O)COc2ccc(C)cc2)c2ccccc21 (stereo unspecified) | 1 | -5 | 1 | -5 | 4 | i | . | .
CC(=O)Nc1ccc(SCC(=O)N(CCC#N)c2ccc(C)cc2)cc1 | 1 | 0 | -2 | -2 | 0 | i | . | .
CC(NS(=O)(=O)OCC(Cl)(Cl)Cl)c1ccc(C(C)(C)C)cc1 (stereo unspecified) | -15 | -9 | -1 | -26 | 14 | i | . | .
